The panel holds about 83,000 compounds, 20% with a hit somewhere; the sample as a whole holds those more often.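 A percent growth of 40 corresponds to 60% growth inhibition; 0 means no net growth; -100 means all cells died. Active threshold: below 10.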 Active and inactive are the calls of the source.
Assays:
Assay in all cases: NCI-60 one-dose screen, 48 h (100 = growth as untreated, 0 = no growth, -100 = all killed)
[1] = system: DU-145 prostate; conditions: 10 µM unless noted
[2] = system: K-562 leukemia; conditions: 10 µM unless noted
[3] = system: MALME-3M melanoma; conditions: 10 µM unless noted
[4] = system: RXF 393 renal; conditions: 10 µM unless noted
[5] = system: SF-295 CNS; conditions: 10 µM unless noted
[6] = system: UACC-257 melanoma; conditions: 10 µM unless noted
[7] = system: SNB-19 CNS; conditions: 10 µM unless noted
[8] = system: LOX IMVI melanoma; conditions: 10 µM unless noted
[9] = system: SK-MEL-2 melanoma; conditions: 10 µM unless noted
[10] = system: ACHN renal; conditions: 10 µM unless noted
[11] = system: HL-60(TB) leukemia; conditions: 10 µM unless noted
[12] = system: CCRF-CEM leukemia; conditions: 10 µM unless noted
[13] = system: MOLT-4 leukemia; conditions: 10 µM
[14] = system: OVCAR-8 ovarian; conditions: 10 µM unless noted
[15] = system: IGROV1 ovarian; conditions: 10 µM
[16] = system: OVCAR-3 ovarian; conditions: 10 µM unless noted
[17] = system: NCI/ADR-RES ovarian; conditions: 10 µM unless noted
[18] = system: T-47D breast; conditions: 10 µM unless noted
[19] = system: HCC-2998 colon; conditions: 10 µM unless noted
[20] = system: SK-MEL-5 melanoma; conditions: 10 µM unless noted

Measured: growth

COC(C)(C)CCC[C@H](C)C/C=C/C(C)=C/C(=O)OC(C)C
inactive: [1] 113% | [2] 85.3% | [3] 85.9% | [4] 104% | [5] 98.2% | [6] 101% | [7] 109% | [8] 92.9% | [9] 97.1% | [10] 109% | [11] 79.8% | [12] 78% | [13] 90% | [14] 98.2% | [15] 99.7% | [16] 111% | [17] 91.7% | [18] 75.7% | [19] 101%

O=[N+]([O-])c1ccccc1N1CCNCC1
active: [18] -4.84%
inactive: [1] 108% | [2] 91.7% | [3] 89% | [4] 121% | [5] 104% | [6] 94.4% | [7] 102% | [20] 102% | [8] 95.8% | [9] 106% | [10] 105% | [11] 80.1% | [12] 112% | [13] 103% | [14] 107% | [15] 85% | [16] 101% | [17] 93.6% | [19] 100%

C1CNC2CCCC2C1 (stereo unspecified)
inactive: [1] 107% | [2] 112% | [3] 99.4% | [4] 93.1% | [5] 104% | [6] 106% | [7] 111% | [20] 96.7% | [8] 101% | [9] 106% | [10] 103% | [11] 117% | [12] 106% | [13] 116% | [14] 106% | [15] 117% | [16] 107% | [17] 109% | [18] 108% | [19] 107%

Cc1cc(C)nc(C)c1.[Cl][Hg][Cl]
inactive: [1] 102% | [2] 83.6% | [3] 92.8% | [4] 124% | [5] 94.9% | [6] 93.8% | [7] 104% | [20] 106% | [8] 80.2% | [9] 98.7% | [10] 101% | [11] 93.7% | [12] 78.3% | [13] 92% | [14] 100% | [15] 106% | [16] 108% | [17] 102% | [18] 81.8% | [19] 114%

CO[C@@H](c1ccccc1Cl)[C@H](C)OC(N)=O
inactive: [1] 106% | [2] 104% | [3] 93.5% | [4] 113% | [5] 95.8% | [6] 91.7% | [7] 96.7% | [20] 98.7% | [8] 98.1% | [9] 107% | [10] 99.6% | [11] 106% | [12] 82.6% | [13] 107% | [14] 103% | [15] 102% | [16] 111% | [17] 103% | [18] 101% | [19] 91.5%

CC(C)CCC[C@@H](C)[C@H]1CC[C@H]2[C@@H]3CC=C4C[C@@H](OC(=O)Cc5ccc(N(CCCl)CCCl)cc5)CC[C@]4(C)[C@H]3CC[C@]12C
active: [19] -5.75%
inactive: [1] 116% | [2] 90.4% | [5] 119% | [6] 103% | [7] 107% | [20] 95.8% | [8] 104% | [9] 94.6% | [10] 100% | [11] 86.9% | [12] 120% | [13] 99.8% | [14] 99.8% | [16] 112% | [17] 102% | [18] 106%

CC1(C)CC2(CC(C)(C)c3cc(O)c(O)cc32)c2cc(O)c(O)cc21
inactive: [1] 98.8% | [3] 101% | [4] 85.8% | [5] 96.1% | [6] 109% | [7] 104% | [20] 92.5% | [8] 94.8% | [9] 110% | [10] 96.1% | [11] 104% | [12] 84.5% | [13] 71.6% | [14] 97.3% | [15] 98.4% | [16] 88.9% | [17] 103% | [18] 104% | [19] 102%

CCCCN(CCCC)CC(O)c1ccccc1 (stereo unspecified)
inactive: [1] 113% | [2] 103% | [4] 116% | [5] 103% | [6] 106% | [7] 106% | [20] 118% | [8] 103% | [9] 115% | [10] 102% | [11] 111% | [12] 99.8% | [13] 97.2% | [14] 109% | [15] 115% | [16] 108% | [17] 105% | [18] 127% | [19] 102%

N#[N+]c1cnc([O-])[nH]c1=O
active: [17] -8.91%
inactive: [1] 99.9% | [2] 76% | [3] 105% | [5] 105% | [6] 75.8% | [7] 97.8% | [20] 97% | [8] 85.2% | [9] 96.7% | [10] 94.4% | [11] 67.4% | [12] 69.9% | [13] 91% | [14] 88.7% | [18] 101%

COc1ccc(C(=O)c2ccc([As]=O)cc2)cc1 (stereo unspecified)
active: [2] 0.914% | [3] -87% | [4] -99.6% | [5] -97.9% | [6] -95.7% | [7] -81.4% | [20] -99.5% | [8] -97.1% | [9] -94% | [10] -91.8% | [11] -47.4% | [12] -25.1% | [13] -24.5% | [14] -84.2% | [15] -29.3% | [16] -40.4% | [17] -5.33% | [18] -77.6% | [19] -88.5%

C[C@]12CCC(=O)CC1CC[C@@H]1C2CC[C@@]2(C)C1CC[C@@H]2OC(=O)CC[Se][Se]CCC(=O)O[C@H]1CCC2[C@@H]3CCC4CC(=O)CC[C@]4(C)C3CC[C@@]21C (stereo partly specified)
active: [11] 9.16%
inactive: [1] 110% | [3] 94.2% | [4] 81.7% | [5] 96.7% | [6] 90.6% | [7] 76.7% | [20] 93.2% | [8] 80.8% | [9] 98.4% | [10] 100% | [12] 100% | [13] 90.1% | [14] 94.2% | [15] 97.3% | [16] 109% | [17] 92.9% | [18] 86.5% | [19] 108%

CC1(C)N=C(N)N=C(N)N1c1cccc(C(=O)Nc2cccc(S(=O)(=O)F)c2)c1
active: [10] -26%
inactive: [1] 114% | [2] 118% | [3] 88.9% | [4] 92.2% | [5] 84.9% | [6] 93.9% | [7] 97.3% | [20] 99.8% | [8] 99.7% | [9] 114% | [11] 103% | [12] 97.5% | [13] 112% | [14] 100% | [15] 105% | [16] 112% | [17] 104% | [18] 84% | [19] 98.5%

O=S(=O)(Cl)c1ccccc1 (tested in a mixture with another compound)
inactive: [1] 109% | [3] 92.2% | [4] 99.1% | [6] 97.1% | [7] 100% | [20] 99.2% | [8] 98.8% | [10] 93.9% | [12] 114% | [13] 93% | [15] 109% | [16] 106% | [17] 110% | [18] 97.7% | [19] 100%

COP(=S)(OC)Oc1ccc(SC)c(C)c1
inactive: [1] 111% | [2] 99.6% | [3] 105% | [4] 107% | [5] 91.5% | [7] 109% | [20] 98.9% | [8] 93.3% | [9] 103% | [10] 101% | [12] 113% | [15] 99.7% | [16] 104% | [17] 100% | [18] 96.6% | [19] 104%

[Br][Pb]([c]1ccccc1)([c]1ccccc1)[c]1ccccc1
active: [1] -97.5% | [2] -46.7% | [4] -83.2% | [6] -99% | [7] -93% | [20] -100% | [8] -100% | [9] -96.6% | [10] -92.8% | [11] -39.9% | [12] -21.5% | [13] -24.4% | [14] -100% | [15] -50.9% | [16] -99% | [17] -71.6% | [18] -72% | [19] -94.6%

C1CN1c1nc(N2CC2)nc(N2CC2)n1
inactive: [2] 26.4% | [3] 49.7% | [4] 39% | [5] 14.2% | [6] 43.7% | [20] 20.1% | [8] 17% | [9] 76.9% | [12] 15.6% | [13] 10.5% | [16] 65.8% | [17] 36.8% | [18] 26.7% | [19] 49.7%
active: [1] -1.22% | [10] -29.7% | [11] 0.901% | [15] -3.62%

C[C@]12CC[C@@H]3c4ccc(OC(=O)Cc5ccc(N(CCCl)CCCl)cc5)cc4CC[C@H]3[C@@H]1CC[C@@H]2OC(=O)Cc1ccc(N(CCCl)CCCl)cc1
inactive: [1] 103% | [2] 106% | [3] 113% | [5] 103% | [7] 107% | [20] 87% | [8] 108% | [10] 109% | [11] 108% | [12] 136% | [13] 104% | [14] 109% | [16] 109% | [17] 55.9% | [18] 121%
active: [9] -3.92%

Reference: PubChem BioAssay (NCI)
